Source: PubChem BioAssay (National Center for Advancing Translational Sciences (NCATS))
G9a block – G9a (human) methyltransferase inhibition; G9a H3K9 monomethylation, AlphaScreen, 2 h; Potency, µM (top dose mostly 102 µM), hits mostly inhibitors; 350,000 compounds, 8.8% hits; AID 504332; note: nearly all actives have a fitted effect of over 75% in size
Target sequence (Q96KQ7 913-1193 limits assumed): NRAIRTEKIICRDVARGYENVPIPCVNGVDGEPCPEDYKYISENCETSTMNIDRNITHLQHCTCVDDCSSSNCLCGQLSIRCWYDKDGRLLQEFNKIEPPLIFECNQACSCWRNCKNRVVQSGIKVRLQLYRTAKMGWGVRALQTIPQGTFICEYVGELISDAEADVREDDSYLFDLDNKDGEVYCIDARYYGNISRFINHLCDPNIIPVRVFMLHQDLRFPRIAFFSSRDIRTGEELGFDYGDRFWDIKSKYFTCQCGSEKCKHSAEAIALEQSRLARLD
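AlphaScreen read-out: biotin-H3K9 peptide (500 nM) methylation by 20 nM enzyme with 20 uM SAM, 2 h at room temperature after 15 min compound preincubation; anti-monomethyl H3K9 antibody plus donor/acceptor beads, 10 min dark.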
ALOX12 inh – ALOX12 (human) lipoxygenase inhibition | purified 12hLO, xylenol orange hydroperoxide absorbance | Potency, µM (titrated, usually from 108 µM), usual class: inhibitors | 580,000 compounds, 1.1% hits
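Purified human 12hLO (150 nM final) in 25 mM Hepes, 0.01% Triton X-100, pH 7.0 was preincubated 15 min at room temperature with compound. Then 40 uM arachidonic acid was added, 30 min. Hydroperoxide was read by Fe-XO absorbance ratio 573/405 nm.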
BAZ2B inh – blocks human BAZ2B. 360,000 compounds, 4.4% hits. AID 504333. AlphaScreen BAZ2B-H3K14Ac peptide displacement. Q9UIF8. Potency, µM (highest dose often 114 µM), hits mostly inhibitors; note: nearly all actives have a fitted effect of over 60% in size
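Complex of BAZ2B and biotin-H3K14Ac (50 nM apiece) forms over 30 min at RT, then faces library compounds up to 110 uM for another 30 min; AlphaScreen beads added, 20 min dark incubation, luminescence read.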
JMJD2A Tudor inh – blocks the human JMJD2A Tudor domain. O75164. AID 504339. Potency, µM (highest dose often 114 µM), hits mostly inhibitors. 390,000 compounds, 4.4% hits. AlphaScreen JMJD2A-Tudor / H3K4me3 peptide binding; note: nearly all actives have a fitted effect of over 50% in size
HP1b chromo inh – HP1-beta chromodomain-methylated histone interaction inhibition; P83916; AlphaScreen HP1-beta / biotin-H3K9me3 peptide binding; Potency, µM (doses to about 114 µM), hits mostly inhibitors; 390,000 compounds, 0.56% hits; AID 540317; note: nearly all actives have a fitted effect of over 70% in size
Target sequence (P83916 whole entry, looked up): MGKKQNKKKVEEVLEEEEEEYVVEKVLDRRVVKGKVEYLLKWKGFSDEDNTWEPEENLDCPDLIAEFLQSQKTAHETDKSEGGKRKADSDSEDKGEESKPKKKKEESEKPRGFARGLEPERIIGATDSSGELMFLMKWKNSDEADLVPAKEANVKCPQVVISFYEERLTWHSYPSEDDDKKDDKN
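Compound inhibition of the preformed complex between 50 nM HP1-beta and 50 nM biotinylated H3K9me3 peptide was read by AlphaScreen. Buffer was PBS pH 7.4 with 0.01% Tween-20. Incubations ran 30 min at room temperature, with 10 ug/mL donor/acceptor beads.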
PLK1 PBD inh – PLK1 (human) polo-box domain binding inhibition; P53350; AID 720504; 360,000 compounds, 2.8% hits; Plk1 PBD binding of FITC phosphopeptide, fluorescence polarization; Potency, µM, usual class: inhibitors; note: series mostly up to about 57 µM; nearly all actives have a fitted effect of over 65% in size
Large screens that a line does not name were inactive; ! = not confirmed by another sample. Sampled rows, rich in hits. Any-hit rate of the full collection: about 9%. Calls come from the whole dose curve; as a rule, active = well fitted curve in the direction sought with a large enough effect; inconclusive = small, poorly fitted or top-dose-only effect, or another doubt; inactive = no such curve, though single readings can be large; an effect the other way counts as inactive or inconclusive.

CC(Sc1cccc[n+]1[O-])C(=O)Nc1ccc([N+](=O)[O-])cc1Cl (configuration not stated)	G9a block 50µM
CCOc1ccc(C(=O)NC2CCN(c3cc(-c4ccccc4)[nH]n3)C2)cc1 (configuration not stated)	none (no result: G9a block, BAZ2B inh, JMJD2A Tudor inh, HP1b chromo inh, PLK1 PBD inh)
O=C(c1ccc2c(c1)OCO2)N1CC(=O)N2[C@H](C1)[C@@H](c1ccc(Br)cc1)[C@@H]2CO	none (no result: G9a block, BAZ2B inh, JMJD2A Tudor inh, HP1b chromo inh, PLK1 PBD inh)
CCOc1ccc(CCNC(=O)c2sc3nc4n(c(=O)c3c2C)CCC4)cc1OCC	none
CCOC(=O)c1cc2c(=O)c3cc(C)ccc3oc2nc1C	JMJD2A Tudor inh inconclusive, PLK1 PBD inh 5.3µM (no result: ALOX12 inh)
O=C(CCNC(=O)N1CC(=O)Nc2ccccc21)NCc1cccc(C(F)(F)F)c1	none (no result: G9a block, BAZ2B inh, JMJD2A Tudor inh, HP1b chromo inh)
Cc1[nH]n(-c2ccccc2)c(=O)c1N=Nc1nccs1	G9a block 14µM, BAZ2B inh 32µM, JMJD2A Tudor inh inconclusive
Cc1nnc(SCC2=C(C(=O)O)N3C(=O)C(NC(=O)Cn4ncc(Cl)c4C)C3SC2)s1 (configuration not stated)	G9a block 28µM, BAZ2B inh inconclusive, JMJD2A Tudor inh inconclusive, PLK1 PBD inh inconclusive
Cc1occc1-c1nnc(SCCCC(=O)c2ccc(F)cc2)n1C	G9a block 50µM, BAZ2B inh inconclusive
CC(=O)c1cc(CN2CCN(Cc3ccc(C)cc3)C(CCO)C2)cs1 (configuration not stated)	none
N#CC1=C(N)C(C#N)(C#N)C(c2cccnc2)C2COCC=C12 (configuration not stated)	G9a block inconclusive
C/C=C/C=C\C(=O)Nc1cccc(C2=NOC3(C2)C[C@H](C(N)=O)N(C(=O)/C=C/C)C3)c1 (some centres not stated)	G9a block inconclusive, JMJD2A Tudor inh 79µM, HP1b chromo inh inconclusive
O=C(c1c(O)cc(O)cc1O)C1c2c(cc(O)c3c2O[C@H](c2ccc(O)cc2)[C@@H](O)C3)OC1c1ccc(O)cc1 (some centres not stated)	ALOX12 inh 25.1µM, BAZ2B inh inconclusive, JMJD2A Tudor inh inconclusive
NC(=O)C1CCN(C2=C(NS(=O)(=O)c3ccc(Cl)cc3)C(=O)c3ccccc3C2=O)CC1	G9a block 25µM, BAZ2B inh 35µM, JMJD2A Tudor inh inconclusive
Cc1cc(N2CCN(c3ccccc3)CC2)nc(NCc2ccccc2)n1	G9a block inconclusive, BAZ2B inh inconclusive
COc1ccc(-n2c(Cn3nnc4ccccc43)n[nH]c2=S)cc1	G9a block 8.9µM, JMJD2A Tudor inh 18µM
O=C(Nc1ccc(CN2CCOCC2)cc1)c1ccccc1F	none
CCCCc1c(C)c(C#N)c2[nH]c3ccccc3n2c1=O	none
Cc1cccc(N=c2c([N+](=O)[O-])nn(-c3ccc(Cl)cc3)n2O)c1	G9a block 28µM, BAZ2B inh 10µM
CN(C)c1ccc(NC(=O)CSc2nc3ccccc3c(=O)n2CC2CCCO2)cc1 (configuration not stated)	G9a block inconclusive
COc1cccc(C(=O)N2C(C(C)C)COc3cc(Br)ccc3S2(=O)=O)c1 (configuration not stated)	none (no result: G9a block, BAZ2B inh, JMJD2A Tudor inh, HP1b chromo inh)
CCCC(=O)NNC(=O)CCC(=O)Nc1ccccc1Cl	none
O=C(O)CCCCCNC(=O)C(=O)C1C(=O)Nc2ccccc21 (configuration not stated)	G9a block 25µM, BAZ2B inh inconclusive, PLK1 PBD inh inconclusive
N#Cc1ccc(COn2nnc3ccccc32)cc1	G9a block 89µM
COC(=O)C1=COC(C)C2CN3CCc4c([nH]c5cc(OC)c(OC)cc45)C3CC12 (configuration not stated)	ALOX12 inh inconclusive, BAZ2B inh 50µM, JMJD2A Tudor inh 25µM, HP1b chromo inh inconclusive
COc1ccc(C23CC4CC(CC(C(=O)O)(C4)C2)C3)cc1	none (no result: G9a block, BAZ2B inh, JMJD2A Tudor inh, HP1b chromo inh, PLK1 PBD inh)
CCCCCCNc1nc(-c2ccc(OC)cc2)c(CCC(=O)O)s1	G9a block 45µM, BAZ2B inh inconclusive, PLK1 PBD inh inconclusive
CN(C)S(=O)(=O)c1cccc(C(=O)NC(=S)N(CCC#N)Cc2cccnc2)c1	none
O=C1C=CC(=O)N1c1ccccc1N1C(=O)C=CC1=O	JMJD2A Tudor inh 2.8µM, HP1b chromo inh 2.8µM, PLK1 PBD inh 1.5µM (no result: G9a block, BAZ2B inh)
CCc1ccc(N(CC(=O)O)S(=O)(=O)c2c(C)noc2C)cc1	PLK1 PBD inh 29.9µM
COc1ccccc1CNCc1cc(Br)ccc1OC	G9a block 8.9µM, BAZ2B inh 56µM, JMJD2A Tudor inh inconclusive
